Hits are enriched below; roughly 2.1% of the tested compounds scored in any of these assays.
Calb FLC – C. albicans growth modulation with fluconazole | 0.57% of 300,000 active | C. albicans CaCi-2 (fluconazole-resistant clinical isolate) + fluconazole, Alamar Blue growth, 48 h | growth inhibition, % (no concentration beside the values);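 active = growth inhibition above about 58% in most replicates, limit read from the data, passing the limit was not always enough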;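 note: all wells also contain fluconazole at 8 µg/ml as a sub-toxic cotreatment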
CTSL1 counter-1 – cathepsin L1 inhibition, PFM18AAP counter-screen | recombinant F. hepatica cathepsin L1, Z-Leu-Arg-MCA fluorescence | inhibition, % at 5.96 µM | 0.49% of 300,000 active;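 active = inhibition above the mean of all tested compounds plus 3 SD, set per screening campaign, cut at about 17% in these data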
PfM18AAP inh-1 – PfM18AAP enzyme inhibition; recombinant PfM18AAP, H-Glu-NHMec fluorogenic cleavage; inhibition, % at 7.35 µM; 1.2% of 290,000 active; AID 1822;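 active = inhibition above the campaign mean inhibition over all tested compounds plus 3 SD, cut at about 28% in these data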
Rin1-Abl PPI inh – human Rin1-Abl interaction inhibition. inhibition, % at 7.35 µM. 0.4% of 360,000 active. AID 588664. TR-FRET Rin1/Abl binding, biochemical. P00519+Q13671; in the data active = inhibition above about 5%, passing the limit was not always enough
Target sequence (P00519 whole entry, looked up): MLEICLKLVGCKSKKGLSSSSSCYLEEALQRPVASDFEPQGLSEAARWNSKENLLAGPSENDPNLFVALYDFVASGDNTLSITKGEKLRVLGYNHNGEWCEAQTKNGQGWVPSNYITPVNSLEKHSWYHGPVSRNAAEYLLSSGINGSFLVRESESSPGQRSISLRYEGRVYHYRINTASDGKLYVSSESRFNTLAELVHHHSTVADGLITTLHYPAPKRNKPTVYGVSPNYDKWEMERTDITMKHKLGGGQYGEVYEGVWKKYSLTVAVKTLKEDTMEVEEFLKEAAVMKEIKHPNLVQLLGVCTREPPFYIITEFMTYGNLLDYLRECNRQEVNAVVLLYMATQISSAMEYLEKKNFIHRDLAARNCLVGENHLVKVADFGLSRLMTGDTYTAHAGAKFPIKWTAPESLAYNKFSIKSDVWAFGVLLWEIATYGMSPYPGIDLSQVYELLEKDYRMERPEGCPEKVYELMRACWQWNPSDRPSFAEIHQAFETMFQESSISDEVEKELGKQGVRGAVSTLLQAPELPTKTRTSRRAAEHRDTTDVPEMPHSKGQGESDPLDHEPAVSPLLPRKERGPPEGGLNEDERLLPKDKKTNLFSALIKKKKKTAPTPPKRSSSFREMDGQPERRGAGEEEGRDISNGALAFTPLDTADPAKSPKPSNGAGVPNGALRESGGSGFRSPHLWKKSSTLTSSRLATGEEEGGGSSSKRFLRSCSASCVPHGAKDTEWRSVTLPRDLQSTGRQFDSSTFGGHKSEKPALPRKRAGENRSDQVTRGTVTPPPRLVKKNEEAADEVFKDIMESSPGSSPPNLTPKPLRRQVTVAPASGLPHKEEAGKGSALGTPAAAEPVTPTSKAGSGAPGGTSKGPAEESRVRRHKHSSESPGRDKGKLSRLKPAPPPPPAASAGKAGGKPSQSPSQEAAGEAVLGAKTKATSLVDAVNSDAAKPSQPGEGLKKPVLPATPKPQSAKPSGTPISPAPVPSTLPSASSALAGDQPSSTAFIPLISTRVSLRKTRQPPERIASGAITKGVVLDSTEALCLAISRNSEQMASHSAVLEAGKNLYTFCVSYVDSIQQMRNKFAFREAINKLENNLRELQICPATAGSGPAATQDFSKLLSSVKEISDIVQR
Target sequence (Q13671 whole entry, looked up): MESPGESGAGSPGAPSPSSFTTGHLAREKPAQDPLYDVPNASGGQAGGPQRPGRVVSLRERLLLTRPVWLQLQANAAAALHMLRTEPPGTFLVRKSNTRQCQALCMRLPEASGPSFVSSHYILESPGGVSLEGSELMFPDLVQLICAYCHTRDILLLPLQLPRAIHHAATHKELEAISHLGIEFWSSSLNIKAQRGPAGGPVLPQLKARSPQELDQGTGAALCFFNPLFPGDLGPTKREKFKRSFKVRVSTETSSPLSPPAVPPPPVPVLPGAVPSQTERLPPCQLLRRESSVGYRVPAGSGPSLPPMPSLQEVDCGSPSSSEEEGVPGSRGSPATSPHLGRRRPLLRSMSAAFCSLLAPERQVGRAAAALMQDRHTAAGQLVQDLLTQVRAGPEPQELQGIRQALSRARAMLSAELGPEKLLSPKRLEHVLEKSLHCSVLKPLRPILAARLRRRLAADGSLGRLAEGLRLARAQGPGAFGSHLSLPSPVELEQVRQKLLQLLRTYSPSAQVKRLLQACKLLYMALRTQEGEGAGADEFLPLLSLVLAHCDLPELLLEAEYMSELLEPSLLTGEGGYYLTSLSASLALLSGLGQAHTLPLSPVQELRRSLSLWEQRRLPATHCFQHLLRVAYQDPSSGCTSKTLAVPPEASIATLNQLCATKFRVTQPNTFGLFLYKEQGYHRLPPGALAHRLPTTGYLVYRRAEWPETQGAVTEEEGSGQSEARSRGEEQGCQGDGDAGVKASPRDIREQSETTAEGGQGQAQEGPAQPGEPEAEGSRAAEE
PfM18AAP inh-2 – PfM18AAP inhibition, confirmation; shares compounds with PfM18AAP inh-1; recombinant PfM18AAP, H-Glu-NHMec fluorogenic cleavage; inhibition, % at 7.35 µM; 28% of 2,400 active; AID 2170;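 active = mean inhibition over replicate wells above the hit cutoff set for the earlier primary screen, cut at about 29% in these data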
CTSL1 counter-2 – counter-screen for PFM18AAP inhibitors: confirmation of human cathepsin L inhibitors; shares compounds with PfM18AAP inh-1; purified cathepsin L1, Z-Leu-Arg-MCA fluorescence; inhibition, % at 5.96 µM; 2,400 tested, under 10 active; AID 2178;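 active = average inhibition across replicates above the hit cutoff set in the earlier primary screen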
Of the large screens only hits and unclear results are named; the others gave an inactive call (follow-up assays come after a bar, where shown); ! = not confirmed by another sample.

O=C(COC(=O)Cc1ccccc1)NCCNC(=O)COC(=O)Cc1ccccc1	none (no result: PfM18AAP inh-1)
COc1ccc(Oc2cc(NC(=O)c3nn(C)cc3[N+](=O)[O-])cc([N+](=O)[O-])c2)cc1	CTSL1 counter-1 20
Oc1ccccc1-[n+]1c(-c2ccccc2)cc(-c2ccccc2)cc1-c1ccccc1	none (no result: PfM18AAP inh-1)
CCN(CC)c1ccc(/C=N/c2sc3c(c2C#N)C2CCN3CC2)c(O)c1	PfM18AAP inh-1 32 (no result: Calb FLC) | PfM18AAP inh-2 inactive | CTSL1 counter-2 inactive
COc1ccc(/C=N\N=C(N)N)cc1	none
C[N+]1(C)[C@@H]2CC[C@H]1CC(OC(=O)[C@@H](CO)c1ccccc1)C2 (stereo not given in full)	PfM18AAP inh-1 44 | PfM18AAP inh-2 33 | CTSL1 counter-2 inactive
Cc1ccccc1-[n+]1c(-c2ccccc2)cc(-c2ccccc2)cc1-c1ccccc1	Calb FLC 112 (no result: PfM18AAP inh-1)
CN(C)c1ccc(/C=C/[N+](=O)[O-])cc1	PfM18AAP inh-1 31
O=C(O)CC1OCC=C2CN3CCC45C6=CC(=O)C(=O)C([N+](=O)[O-])=C6NC4C1C2CC35 (stereo not given)	CTSL1 counter-1 106
CC1=C(C(=O)O)N2C(=O)[C@@H](NC(=O)CCCC(=O)O)[C@H]2SC1	PfM18AAP inh-1 36 | PfM18AAP inh-2 inactive | CTSL1 counter-2 inactive
O=C(O)Cn1cc(C=C2C(=O)NC(=O)NC2=O)c2ccccc21	none
CN1CCC(O)(c2cccs2)C(C(=O)c2cccs2)C1 (stereo not given)	none
COC(=O)C1C2c3ccccc3OC1(C)N=c1s/c(=C/c3cnn(C)c3)c(=O)n12 (stereo not given)	none
COc1ccc(N/N=C/c2c(O)n(-c3cccc(C)c3)c(=O)[nH]c2=O)cc1	Calb FLC 114
CN1/C(=C\C=Nc2ccccc2)C(C)(C)c2ccccc21	none
CC(ON1CC1(C(F)(F)F)C(F)(F)F)(C(N)=O)C(N)=O (stereo not given)	none
c1cncc(C2CCCCN2)c1 (stereo not given)	none
NC(N)=N/N=C/c1ccc(N(c2ccccc2)c2ccccc2)cc1	Calb FLC 94
[Cl][Pt+2][Cl].[NH-]C1CCCCC1[NH-] (stereo not given)	CTSL1 counter-1 40 (no result: Calb FLC, PfM18AAP inh-1)
c1cncc(C2Nc3cccc4cccc(c34)N2)c1	PfM18AAP inh-1 35!
Nc1ccccc1-[n+]1c(-c2ccccc2)cc(-c2ccccc2)cc1-c1ccccc1	Calb FLC 87
CC(=O)C1C2c3ccccc3OC1(C)N=c1s/c(=C/c3cn(C)nc3C)c(=O)n12 (stereo not given)	CTSL1 counter-1 34
COc1ccc(N/N=C/c2c(O)n(-c3ccc(C)c(C)c3)c(=O)[nH]c2=O)cc1	none
[O-]c1ccccc1-[n+]1c(-c2ccccc2)cc(-c2ccccc2)cc1-c1ccccc1	Calb FLC 96 (no result: PfM18AAP inh-1)
Cc1oc2ccc(OC(=O)N(C)C)cc2c1C(=O)OC(C)C	Calb FLC 107
O=C(N/N=C/c1c(O)n(CCC2=CCCCC2)c(=S)[nH]c1=O)c1ccccc1	Calb FLC 98
c1cc2c(cc1N1CCOCC1)CNCc1cnnn1-2	none (no result: Calb FLC, CTSL1 counter-1, PfM18AAP inh-1)
O=C(O)CC1OCC=C2CN3CCC45c6ccccc6NC4C1C2CC35 (stereo not given)	CTSL1 counter-1 18
CN1/C(=C\C=C2C(=O)NC(=O)NC2=O)C(C)(C)c2ccccc21	CTSL1 counter-1 20
C[n+]1c2ccccc2nc2ccc(NCCO)cc21	CTSL1 counter-1 38
O=C1C(=O)c2ccccc2-c2ccccc21	CTSL1 counter-1 110 (no result: Calb FLC)
CC1=NN=C(c2ccc(N)cc2)c2cc3c(cc2C1)OCO3	CTSL1 counter-1 39 (no result: Calb FLC, PfM18AAP inh-1)
CCC(C)/C=C(C)/C=C/C1=CC2=C(Cl)C(=O)C(C)(OC(C)=O)C(=O)C2=CO1 (stereo not given)	CTSL1 counter-1 21
c1ccc2c(c1)Sc1ccccc1N2CC1CN2CCC1CC2 (stereo not given)	none (no result: Calb FLC)
CCN(CC)c1ccc(N=Cc2c(O)n(-c3cc(OC)ccc3OC)c(=O)[nH]c2=O)cc1	PfM18AAP inh-1 34
CCn1ccnc1CN1CCCC(C(=O)c2cc(F)ccc2OC)C1 (stereo not given)	none
CCOC(=O)CC(NC(=O)C(Cc1ccc(N(CCCl)CCCl)cc1)NC(C)=O)C(=O)OCC (stereo not given)	none
CCOP(=O)(CN(CC)CCNP(=O)(OCC)OCC)OCC	none
O=C1/C(=C\c2ccccc2)C2OCC=C3CN4CCC56c7ccccc7N1C5C2C3CC46 (stereo not given)	none
CN1CCN(c2ccc([N+](=O)[O-])c3no[n+]([O-])c23)CC1	CTSL1 counter-1 18
CN(C)C(=O)Oc1noc2cc(Cl)ccc12	CTSL1 counter-1 43
Cc1cccc(NP(C)(=O)c2nc3c(s2)CCCC3)c1 (stereo not given)	none
COC(=O)C1=C(c2ccc3ccccc3c2)C[C@@H]2CC[C@H]1N2C(=O)N1CCCC1	none (no result: Calb FLC, CTSL1 counter-1, PfM18AAP inh-1)
C[N+]1(C)C2CC[C@H]1CC(OC(=O)C(CO)c1ccccc1)C2 (stereo not given in full)	none (no result: Calb FLC, PfM18AAP inh-1)
COC(=O)C1=C(c2cccc(C#N)c2)C[C@@H]2CC[C@H]1N2C(=O)NCCCOC(C)C	none (no result: Calb FLC, CTSL1 counter-1, PfM18AAP inh-1)
CC1(C)C[C@H]2C=C(C=O)[C@]3(C=O)C[C@]3(C)[C@H]2C1	CTSL1 counter-1 17
COc1ccc(-n2c(O)c(C(C)=NCc3ccc4c(c3)OCO4)c(=O)[nH]c2=O)cc1	none
O=C1CC=C2C3CC4N(CCC45c4ccccc4N1C25)CC3=CCO (stereo not given)	none (no result: Calb FLC, CTSL1 counter-1, PfM18AAP inh-1)
COc1ccccc1CCNC(=O)CCC(=O)N1CC2C[C@@H](C1)Cn1c2cccc1=O	none
CC(C)c1ccccc1OCC(=O)N1CCCN(C)CC1	CTSL1 counter-1 18
CCOC(=O)c1c(-c2ccc(OC)cc2)oc2ccc(OC(=O)N(C)C)cc12	none
O=C1CC=C2C3CC4N(CCC45c4cc(O)c(O)cc4N1C25)CC3=CCBr (stereo not given)	Rin1-Abl PPI inh 31 (no result: Calb FLC, CTSL1 counter-1, PfM18AAP inh-1)
O=C(Cn1cc(C=C2C(=O)NC(=O)NC2=O)c2ccccc21)NCC1CCCO1 (stereo not given)	PfM18AAP inh-1 32
OCC(Br)CBr (stereo not given)	none (no result: Calb FLC, CTSL1 counter-1, PfM18AAP inh-1)
CCn1nc(-c2ccccc2)nc2c(=O)n(C)c(=O)nc1-2	Calb FLC 90, CTSL1 counter-1 114, Rin1-Abl PPI inh 27
C/C(CC(c1ccccc1)c1c(O)c2ccccc2oc1=O)=N\Nc1ccc([N+](=O)[O-])cc1[N+](=O)[O-] (stereo not given)	PfM18AAP inh-1 36 | PfM18AAP inh-2 inactive | CTSL1 counter-2 inactive

Screening results as filed in PubChem BioAssay.
